{"source": "PubChem BioAssay AID504850", "about": "(National Center for Advancing Translational Sciences (NCATS), 2011)", "note": "Values joined by “and” are separate entries in the source; they are usually repeats but may differ in a detail not shown here. Equal values may be shown once. About 1,200 (52%) of roughly 2,300 compounds were called active. Another 34% or so got no clear call; they are omitted. The call rests on the fitted dose curve; in most records, active means well fitted inhibition curve with a large enough effect; inconclusive means small, poorly fitted or top-dose-only effect, or effect the other way; inactive means no such curve, though single readings can be large or run the other way. The set was probably picked from earlier hits. This is one part of the list. Potency means the concentration at half of the fitted maximal effect."}
{"assay": "Confirmation screen for delayed death inhibitors of the malarial parasite plastid, 48 hour incubation; further: nearly all actives have a fitted effect of over 65% in size", "conditions": "P. falciparum-infected erythrocytes, luciferase growth; series mostly up to 28.7 µM", "description": "The goal of this screen is to discover new antimalarial compounds that act by inhibiting the development of the apicoplast in the malarial parasite Plasmodium falciparum. The biochemical processes that make this organelle essential for erythrocytic stage parasites are not well understood. However, antibiotics, such as azithromycin and tetracycline, which target the apicoplast translational machinery, have a potent antimalarial effect. […] We have developed a cell-based assay that measures parasite growth based on the expression of an integrated copy of a firefly luciferase reporter. To detect small molecules that cause this \"delayed death phenotype, erythrocytes infected with the luciferase-expressing parasites were incubated with compounds for either one or two generations, corresponding to 48 and 96 hours, respectively. Compounds that inhibit parasite growth in the second generation, but not the first, should be enriched in antimalarials that target the apicoplast. Growth inhibition is detected by a decrease in luciferase activity. MLPCN Grant: R21 NS059500 Assay Provider: David Fidock and Eric Ekland, Columbia University Keywords: NIH Roadmap, MLPCN, MLI, MLSMR, qHTS, NCGC, qHTS, malaria, luciferase, viability\nFour microliters of culture medium (RPMI 1640 with 0.5% w/v Albumax (GIBCO), 24 mM sodium bicarbonate and 10 ug/mL gentamycin) were dispensed by a Multi-drop Combi into white solid 1536-well plates (Grenier) and 23 nL compound was added by a pin tool. Four microliters of infected erythrocytes (2% hematocrit, 0.1% parasitemia final concentration) in culture medium were dispensed and the plates incubated for 48 hours at 37 C in 5% CO2. Two microliters of luciferase detection reagent was added and luminescence was detected by a ViewLux (PerkinElmer) reader."}
{"smiles": "CN1C2CCC1/C(=C/c1ccccn1)C(=O)/C2=C\\c1ccccn1", "Potency": "0.251 µM (active)"}
{"smiles": "CCOP(=O)(OCC)C(O)c1ccc(OC)cc1OC", "note": "(configuration not stated)", "Potency": "inactive"}
{"smiles": "O=C(/C=C/c1cccs1)c1cc(Cl)ccc1OC(=O)N1CCOCC1", "Potency": "14.1 µM (active)"}
{"smiles": "Cn1cc([N+](=O)[O-])c(C(=O)Nc2ccc3c(C(F)(F)F)cc(=O)oc3c2)n1", "Potency": "inactive"}
{"smiles": "CC(=O)N1CC(=O)Nc2ccc(Cl)cc2C1c1ccccc1", "note": "(configuration not stated)", "Potency": "inactive"}
{"smiles": "C[n+]1c2cc(N)ccc2cc2ccc(N)cc21", "Potency": "1 µM (active)"}
{"smiles": "CC[C@H]1CN2CCc3cc(OC)c(OC)cc3C2C[C@@H]1C[C@H]1NCCc2cc(OC)c(OC)cc21", "note": "(some centres not stated)", "Potency": "0.0501 µM (active)"}
{"smiles": "C=C1C(O)[C@@H]2O[C@]3(CC[C@H](/C=C/C(C)[C@@H]4CC(C)=CC5(O[C@H](C[C@@](C)(O)C(=O)O)CCC5O)O4)O3)CC[C@H]2O[C@@H]1C(O)CC(C)[C@H]1OC2(CCCCO2)CCC1C", "note": "(some centres not stated)", "Potency": "0.0891 µM (active)"}
{"smiles": "Cc1cc2ccccn2c1C(C[N+](=O)[O-])c1c(F)cccc1Cl", "note": "(configuration not stated)", "Potency": "12.6 µM (active)"}
{"smiles": "CC(C)CCOP(N)(=O)Oc1ccccc1", "note": "(configuration not stated)", "Potency": "4.47 µM (active)"}
{"smiles": "Cc1ccc(C(C)C)c(OCC(=O)N2CCN(Cc3nc4cc([N+](=O)[O-])ccc4n3C)CC2)c1", "Potency": "inactive"}
{"smiles": "C[C@H]1C[C@@H](C)C(=O)[C@@H]([C@H](O)CC2CC(=O)NC(=O)C2)C1", "Potency": "0.0794 µM (active)"}
{"smiles": "COC(=O)c1nc(-c2ccc3c(n2)C(=O)C(N)=C(OC)C3=O)c(N)c(-c2ccc(OC)c(OC)c2O)c1C", "Potency": "0.562 µM (active)"}
{"smiles": "C[C@@H]1CC[C@H]2[C@@H](C)C(=O)O[C@@H]3OC4(C)CC[C@@H]1C32OO4", "note": "(some centres not stated)", "Potency": "0.0447 µM (active)"}
{"smiles": "COc1ccc(C(=O)N/N=C/C23CC[C@@H](O)CC2(O)CC[C@@H]2[C@@H]3CCC3(C)C(C4=CC(=O)OC4)CCC23O)cc1", "note": "(some centres not stated)", "Potency": "inactive"}
{"smiles": "CCn1c(=O)oc2cc(NC(=O)CCl)ccc21", "Potency": "2.24 µM (active)"}
{"smiles": "C[n+]1c(-c2ccccc2)cc(-c2ccc(Cl)cc2)cc1-c1ccccc1", "Potency": "2 µM (active)"}
{"smiles": "COc1cc(C(=O)N/N=C/C23CC[C@@H](O)CC2(O)CC[C@@H]2[C@@H]3CCC3(C)C(C4=CC(=O)OC4)CCC23O)ccc1O", "note": "(some centres not stated)", "Potency": "inactive"}
{"smiles": "C[C@@H]1C[C@@H]2O[C@H]2/C=C\\C=C\\C(=O)Cc2c(Cl)c(O)cc(O)c2C(=O)O1", "Potency": "7.08 µM (active)"}
{"smiles": "O=C(NC1CC2CCCC(C1)N2)c1ccccc1", "note": "(configuration not stated)", "Potency": "10 µM (active)"}
{"smiles": "CC[C@H]1CN2CCc3cc(OC)c(OC)cc3[C@H]2C[C@@H]1C[C@@H]1NCCc2cc(OC)c(OC)cc21", "Potency": "0.562 µM (active)"}
{"smiles": "CCCCN=C[C@]12CCC(O)CC1(O)CCC1[C@@H]2CC[C@]2(C)[C@H](C3C=CC(=O)O3)CCC12O", "note": "(some centres not stated)", "Potency": "inactive"}
{"smiles": "C=C[C@H]1CN2CC[C@H]1C[C@@H]2[C@@H](O)c1ccnc2ccccc12", "Potency": "0.251 µM (active)"}
{"smiles": "CN1CCc2cc3c(c4c2C1Cc1ccccc1-4)OCO3", "note": "(configuration not stated)", "Potency": "0.562 µM (active)"}
{"smiles": "Cn1c(=O)oc2cc(NC(=O)CCl)ccc21", "Potency": "0.794 µM (active)"}
{"smiles": "C[C@@H]1C[C@@H]([C@H](O)CC2CC(=O)NC(=O)C2)C(=O)[C@@H](C)C1", "Potency": "0.891 µM (active)"}
{"smiles": "CCC(C(=O)N1CCC2(CC1)OCCO2)n1c2ccccc2c2nc(=O)cc(C)n21", "note": "(configuration not stated)", "Potency": "11.2 µM (active)"}
{"smiles": "CCOc1cc2c(cc1OCC)-n1cccc1C(c1ccccc1F)NC2", "note": "(configuration not stated)", "Potency": "10 µM (active)"}
{"smiles": "C[C@@H]1O[C@@H](O[C@H]2C[C@@H](O)[C@]3(CO)[C@@H]4C(CC[C@]3(O)C2)[C@@]2(O)CC[C@H](C3COC(=O)C3)[C@@]2(C)C[C@H]4O)[C@H](O)[C@H](O)[C@H]1O", "note": "(some centres not stated)", "Potency": "inactive"}
{"smiles": "C=C1C(=O)O[C@@H]2C[C@@H](C)[C@@H]3C=CC(=O)[C@@]3(C)[C@@H](OC(=O)CC(=O)O[C@H]3[C@@H]4C(=C)C(=O)O[C@@H]4C[C@@H](C)[C@@H]4C=CC(=O)[C@]43C)[C@H]12", "Potency": "0.398 µM (active)"}
{"smiles": "CC(C)c1oc(=O)cc2c1[C@@H](O)[C@H]1OC(=O)[C@@]3(C)CC[C@@H](O)[C@@]2(C)C13", "note": "(some centres not stated)", "Potency": "8.91 µM (active)"}
{"smiles": "C=C1C(=O)O[C@H]2C[C@@H](C)[C@@H]3C=CC(=O)[C@@]3(C)C[C@H]12", "Potency": "2 µM (active)"}
{"smiles": "CCOC(=O)COc1ccc2c(c1)c(C(C)=O)c(C)n2Cc1ccccc1", "Potency": "inactive"}
{"smiles": "Cc1ccc(N2C(=O)NC(=O)/C(=C\\C=C\\c3ccco3)C2=O)cc1", "Potency": "inactive"}
{"smiles": "Cn1c(O)c(C=NC2C(=O)C3(C)CCC2C3(C)C)c(=O)n(C)c1=O", "note": "(configuration not stated)", "Potency": "inactive"}
{"smiles": "COC(=O)C1=C(c2ccc(F)cc2OCc2ccccc2)C[C@@H]2CC[C@H]1N2C(=O)NCc1ccccc1Br", "Potency": "1.78 µM (active)"}
{"smiles": "O=[N+]([O-])c1ccc(NC2CCCC2)c2ccncc12", "Potency": "inactive"}
{"smiles": "CN(C)[C@@H]1C(=O)C(C(N)=O)=C(O)[C@@]2(O)C(=O)C3=C(O)c4c(O)cccc4[C@@](C)(O)C3[C@H](O)C12", "note": "(some centres not stated)", "Potency": "5.01 µM (active)"}
{"smiles": "C=CCn1c(O)c(N=Nc2c(C)n(C)n(-c3ccccc3)c2=O)c(=O)[nH]c1=S", "Potency": "11.2 µM (active)"}
{"smiles": "Clc1ccccc1CN1CCNCC1", "Potency": "inactive"}
{"smiles": "C[C@]12CCC3C(CCC4=CC(O)CC[C@@]43/C=N/O)C1(O)CCC2C1=CC(=O)OC1", "note": "(some centres not stated)", "Potency": "inactive"}
{"smiles": "CCN1CCN(Cc2nc3ccc([N+](=O)[O-])cc3c(=O)n2-c2ccccc2F)CC1", "Potency": "inactive"}
{"smiles": "CC[C@H]1CN2CCc3cc(OC)c(OC)cc3[C@@H]2C[C@@H]1C[C@H]1NCCc2cc(OC)c(OC)cc21", "Potency": "0.316 µM (active)"}
{"smiles": "Oc1ccc(-[n+]2c(-c3ccccc3)cc(-c3ccccc3)cc2-c2ccccc2)cc1", "Potency": "0.708 µM (active)"}
{"smiles": "CCCNS(=O)(=O)c1ccc(OCC(=O)N2CCN(Cc3ccc4c(c3)OCO4)CC2)c(C)c1", "Potency": "12.6 µM (active)"}
{"smiles": "O=c1oc2ccccc2c(O)c1[C@H]1c2ccc(O)cc2Oc2c1c(=O)oc1ccccc21", "Potency": "inactive"}
{"smiles": "Fc1ccc(C[n+]2c(-c3ccccc3)cc(-c3ccccc3)cc2-c2ccccc2)cc1", "Potency": "2.82 µM (active)"}
{"smiles": "CC(C)c1ccc(N2C(=O)NC(=O)/C(=C\\C=C\\c3ccco3)C2=O)cc1", "Potency": "inactive"}
{"smiles": "CCN(CC)Cc1cc(Nc2ccnc3cc(Cl)ccc23)ccc1O", "Potency": "79.4 nM (active) and 22.4 nM (active)"}
{"smiles": "C[C@@H]1CC[C@H]2[C@@H](C)C(=O)O[C@@H]3O[C@@]4(C)CC[C@@H]1[C@]32OO4", "Potency": "0.0794 µM (active)"}
{"smiles": "O=[N+]([O-])c1cccc2c([As](=O)(O)O)cccc12", "Potency": "3.55 µM (active)"}
{"smiles": "CN(C)c1ccc(C(=O)N/N=C/C23CC[C@@H](O)CC2(O)CC[C@@H]2[C@@H]3CCC3(C)C(C4=CC(=O)OC4)CCC23O)cc1", "note": "(some centres not stated)", "Potency": "12.6 µM (active)"}
{"smiles": "CN1C[C@H](C(=O)N[C@]2(C)O[C@@]3(O)[C@@H]4CCCN4C(=O)[C@H](Cc4ccccc4)N3C2=O)C[C@@H]2c3cccc4[nH]cc(c34)C[C@H]21", "Potency": "2.82 µM (active)"}
{"smiles": "CC[n+]1c(-c2ccccc2)c2cc(N)ccc2c2ccc(N)cc21", "Potency": "1 µM (active)"}
{"smiles": "O=C(CCl)Nc1nccs1", "Potency": "5.01 µM (active)"}
{"smiles": "O=C1NC(=O)N(c2ccccc2)C(=O)/C1=C/C=C/c1ccco1", "Potency": "inactive"}
{"smiles": "CCCCCCn1c(=O)c(C(=O)Nc2ncccc2O)c(O)c2ccccc21", "Potency": "inactive"}
{"smiles": "C=C1C(=O)O[C@@H]2C[C@@H](C)[C@@H]3C=CC(=O)[C@@]3(C)[C@@H](O)[C@H]12", "Potency": "1.58 µM (active)"}
{"smiles": "O=C1/C(=C/c2ccccc2)C[C@@]2(O)[C@H]3Cc4ccc(O)c5c4[C@@]2(CCN3CC2CC2)C1O5", "note": "(some centres not stated)", "Potency": "5.01 µM (active)"}
{"smiles": "COc1ccc(-c2cc(-c3ccccc3)[n+](C)c(-c3ccccc3)c2)cc1", "Potency": "3.16 µM (active)"}
{"smiles": "COC(=O)C1=C(c2ccccc2OCc2ccccc2)C[C@@H]2CC[C@H]1N2C(=O)NCCOc1ccc(OC)cc1", "Potency": "12.6 µM (active)"}
{"smiles": "COc1ccc(Cn2c(N)c(C(=O)NCc3ccco3)c3nc4ccccc4nc32)cc1", "Potency": "3.98 µM (active)"}
